Screening data: PubChem, National Center for Advancing Translational Sciences (NCATS)
Shown is part of a subset that was picked to be rich in hits.
Cycloheximide cs – counter-screen hit for Shiga toxin inhibitors, cycloheximide | cell reporter, cycloheximide protein synthesis inhibition counterscreen | max response, % | actives 12% (n = 300,000); in the data active = max response mostly above about 13%, no sharp cut-off; inactive = mostly below about 14%; also: read at 38.3 µM for the half of the compounds with a filed dose
TbPYK inhibitor – blocks Trypanosoma brucei pyruvate kinase; Q57TT1; TbPYK enzyme, Kinase-Glo Plus ATP luminescence, 45 min; Potency, µM (doses to about 76.8 µM), most hits filed as inhibitors; actives 0.12% (n = 410,000); AID 624173; also: nearly all actives have a fitted effect of over 50% in size
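Enzyme and substrate buffer are dispensed first and compound is pin-transferred. ADP at 130 uM final then starts the reaction, which runs 45 min at room temperature. Detection reagent is added for 10 min before luminescence is imaged.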
NS1 function inh – blocks influenza NS1 protein function | Potency, µM (top dose mostly 46.1 µM) | actives 0.4% (n = 270,000) | AID 2326; calls by dose curve; also: actives are rising curves; nearly all actives have a fitted effect of over 50% in size
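Recovery from NS1-induced slow growth read by OD600 in budding yeast switched to galactose assay medium (pH 6.0, -URA) at 1:100 dilution. Compound 23 nl per well; the matching strain lacking NS1 serves as control.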
Shiga toxin inh – Shiga toxin inhibition. Vero cells, Shiga toxin protein synthesis inhibition reporter. inhibition, % at 38.7 µM. actives 9.2% (n = 290,000). AID 2315; in the data active = inhibition mostly above about 28%, no sharp cut-off; inactive = mostly below about 43%
SARS PLP yeast – blocks SARS-CoV papain-like protease in a yeast assay. S. cerevisiae expressing SARS-CoV PLpro, growth rescue. AID 485353. actives 0.19% (n = 330,000). Potency, µM (doses to about 32.9 µM), hits mostly activators; calls by dose curve; also: nearly all actives have a fitted effect of over 55% in size
LmPK inh – blocks Leishmania mexicana pyruvate kinase activity; Potency, µM (top dose mostly 57.5 µM), actives largely listed as inhibitors; actives 0.37% (n = 290,000); purified LmPK, Kinase-Glo ATP luminescence, 1 h; AID 1721; Q27686
Target sequence (Q27686 whole entry, looked up): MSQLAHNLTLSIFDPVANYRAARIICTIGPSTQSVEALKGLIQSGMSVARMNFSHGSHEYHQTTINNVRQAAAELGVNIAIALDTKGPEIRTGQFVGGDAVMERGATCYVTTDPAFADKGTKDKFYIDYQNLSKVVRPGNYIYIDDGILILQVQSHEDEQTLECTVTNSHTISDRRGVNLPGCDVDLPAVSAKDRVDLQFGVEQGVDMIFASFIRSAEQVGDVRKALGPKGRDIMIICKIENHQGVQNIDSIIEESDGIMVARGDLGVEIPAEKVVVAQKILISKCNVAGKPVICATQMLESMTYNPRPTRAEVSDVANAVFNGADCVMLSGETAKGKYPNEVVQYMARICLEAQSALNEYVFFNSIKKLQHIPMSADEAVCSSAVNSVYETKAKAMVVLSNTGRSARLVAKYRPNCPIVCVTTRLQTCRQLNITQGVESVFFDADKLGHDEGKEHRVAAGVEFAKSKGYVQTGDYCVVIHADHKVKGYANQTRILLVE
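Pyruvate kinase activity monitored as ATP production (luciferase luminescence). Conditions: 0.1 nM enzyme, 0.5 mM PEP, 0.1 mM ADP, 1 h, RT; normalized against uninhibited and no-enzyme wells.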
Numbers stand for hits; i = inactive; ? = inconclusive; nt = no result given. Unless noted, calls follow the shape of the dose curve; as a rule, active = well fitted curve in the direction sought with a large enough effect; inconclusive = small, poorly fitted or top-dose-only effect, or another doubt; inactive = no such curve, though single readings can be large; an effect the other way counts as inactive or inconclusive.

SMILES	Cycloheximide cs	TbPYK inhibitor	NS1 function inh	Shiga toxin inh	SARS PLP yeast	LmPK inh
Cc1cccc(Nc2nc3ccccc3s2)c1C	49	i	i	100	i	i
Cc1ccc2[nH]cc(CCNC(=O)Nc3ccccc3)c2c1	12.5	i	i	i	i	i
O=C(COc1ccc(Cl)cc1)N1CCCCC1	34.4	i	i	52.0	i	i
CC(=O)Nc1ccc(N=Nc2c(C)[nH]n(C(N)=S)c2=O)cc1	33.8	i	nt	87.8	i	i
COc1ccccc1OCCNC(=O)c1ccc(Br)cc1	36	i	i	62	i	i
COc1ccc(Cc2nc3ccc(C(=O)N(C)CC4COCCO4)cc3o2)cc1 (configuration not stated)	39	i	i	72	i	i
CC(C)C(=O)OCC(=O)[C@@]12OC(C3CCCCC3)O[C@@H]1CC1C3CCC4=CC(=O)C=C[C@]4(C)C3[C@@H](O)C[C@@]12C (some centres not stated)	nt	i	nt	nt	nt	nt
O=C(COC(=O)c1ccc(O)cc1)NCCC1=CCCCC1	i	i	nt	i	i	i
CC1=C(C(=O)Nc2cccc(C(=O)N3CCN(c4cccc(C(F)(F)F)c4)CC3)c2)SCCO1	i	i	i	i	i	i
Cc1cccc(NC(=O)N2CC(=O)Nc3sc4c(c3C2c2ccccc2)CCCC4)c1C (configuration not stated)	nt	i	nt	nt	nt	nt
O=C(Nc1cccc2cccnc12)c1ccccc1Br	nt	i	nt	nt	nt	nt
Cc1ccc(/C=N/Nc2nnc(Cl)c3ccccc23)cc1	46	i	i	46	i	i
N#C/C(=C\c1ccccc1O)C(=O)Nc1cccnc1	46	i	i	57	i	?
O=C(Nc1cccc2cccnc12)c1csc(COCCO)n1	nt	i	nt	nt	nt	nt
CCN=c1scc(-c2ccc(F)cc2)n1/N=C/c1ccccn1	47.9	i	nt	82.1	i	i
Cc1ccc(C)c(S(=O)(=O)N2CCCCC2CCNC(=O)C(=O)NCc2ccccc2)c1 (configuration not stated)	nt	i	nt	nt	i	nt
C=CCN=C1NN=C(c2cc(C)n(CC=C)c2C)CS1	28	?	i	i	i	?
CCOC(=O)c1csc(-c2ccc([N+](=O)[O-])cc2)n1	40	i	nt	90	i	i
CN1C(=O)C(=O)N(CC(=O)N2CCc3ccccc32)C1=O	i	i	i	i	i	i
COc1ccccc1CNC(=O)COC(=O)c1cccnc1SCC(=O)NCc1ccccc1OC	29.3	i	nt	67.9	i	i
CN(C)c1ccc(C(=O)N2CCC2(C)C(=O)O)cc1 (configuration not stated)	nt	i	nt	nt	nt	nt
COc1cccc(OCCCn2cc(/C=C3/C(=N)N4C=C(C)SC4=NC3=O)c3ccccc32)c1	19	i	i	50	i	i
CCN(CC)c1ccc(/C=N/N=C(N)N)c(O)c1	i	i	i	i	i	i
Cc1cccc(C)c1NC(=O)CN(C)C(=O)Cc1cccc(C(F)(F)F)c1	i	i	i	31.4	i	i
COc1ccc(-c2nc3cc(NC(=O)COc4ccccc4C)ccc3o2)cc1	nt	i	nt	nt	nt	nt
SMILES	Cycloheximide cs	TbPYK inhibitor	NS1 function inh	Shiga toxin inh	SARS PLP yeast	LmPK inh
CCN1CCN(C(C(=O)NC2CCCCC2)c2cc3ccccc3o2)CC1 (configuration not stated)	nt	i	nt	nt	nt	nt
COc1ccc(CN2CCNC(=O)C2CC(=O)N(C)C2CCOCC2)cc1OC (configuration not stated)	nt	i	nt	nt	nt	nt
C/C(=N/NC(=O)c1cnccn1)c1cccs1	40	i	i	93	i	i
CCOC(=O)c1ccccc1NC(=O)NCc1cccn1Cc1ccc(F)cc1	nt	i	nt	nt	nt	nt
CC(C)CC1NC(=O)c2cc(Cl)ccc2-n2c1nc1cc(F)ccc1c2=O (configuration not stated)	nt	nt	nt	nt	i	nt
C=CCNc1nc2c3ccccc3n(C(C)=O)c2s1	i	i	i	128.9	i	i
CCOc1ccc(-n2nc3cc(C)c(NC(=O)c4cc(OCC)c(OCC)c(OCC)c4)cc3n2)cc1	nt	i	nt	nt	nt	nt
O=C(NCc1ccco1)c1nc(-c2ccc(F)cc2)no1	i	i	nt	41	i	i
COc1ccc2nc(N3CCC(O)CC3)c(C#N)cc2c1	35.7	i	i	i	i	i
